About 83,000 compounds went through this panel and 20% of them were active in at least one assay; those are over-represented in the sample as a whole.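 96-well plates, one dose, 48 hours. Percent growth reported; active if below 10.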 Active and inactive are the calls of the source.
Test system: SF-539 CNS
Experiment: NCI-60 one-dose screen, 48 h (100 = growth as untreated, 0 = no growth, -100 = all killed)
Details: 10 µM unless noted

Question: N#CC1=C(N)Oc2c(c(N)nn2-c2ccccc2)C1c1ccc(Cl)cc1Cl (stereo unspecified) was tested. Which growth did it give?
Answer: 94.3% (inactive)

Question: How did the growth turn out when C=C(C)[C@@H]1CC[C@]2(C=O)CC[C@]3(C)[C@H](CC[C@@H]4[C@@]5(C)C/C(=C/c6cccnc6)C(=O)C(C)(C)[C@@H]5CC[C@]43C)[C@@H]12 was run?
Answer: 96.5% (inactive)

Question: Which growth does the source give for C=C(C)[C@@H]1CC[C@]2(C(=O)N3CCN(CC)CC3)CC[C@]3(C)[C@H](CC[C@@H]4[C@@](C)(CCC(=O)N5CCN(CC)CC5)[C@H](C(=C)C)CC[C@]43C)[C@@H]12 here?
Answer: 66% (inactive)

Question: Which growth does the source give for CCN1CCN(C(=O)[C@]23CCC(C)(C)C[C@H]2C2=CC[C@@H]4[C@@]5(C)CC/C(=N/O)C(C)(C)[C@@H]5CC[C@@]4(C)[C@]2(C)CC3)CC1 here?
Answer: 80.4% (inactive)

Question: N#CC1=C(N)Oc2c(sc3c(F)cccc23)C1c1ccc(Cl)cc1 (stereo unspecified) was tested. Which growth did it give?
Answer: -0.306% (active)

Question: Which growth does the source give for O=C1c2cccc3cccc(c23)C(=O)N1CC#Cc1ccc2c3c(cccc13)C(=O)N(CCN1CCNCC1)C2=O here?
Answer: 10.2% (inactive)

Question: C=C(C)[C@@H]1CC[C@]2(/C=N/Nc3ccncc3)CC[C@]3(C)[C@H](CC[C@@H]4[C@@]5(C)CCCNC(C)(C)[C@@H]5CC[C@]43C)[C@@H]12 was tested. Which growth did it give?
Answer: 88.7% (inactive)

Question: For Cc1ccnc2c(OCc3ccccc3)cccc12, which growth is on record?
Answer: 104% (inactive)

Question: C=CC(=O)N[C@H](Cc1ccc(-c2cc(Cl)cc(Cl)c2)cc1)[C@H](O)[C@@H](O)C(=O)O was tested. Which growth did it give?
Answer: 99.6% (inactive)

Question: For C=COCCCCCCCCCCCCCCCCCC, which growth is on record?
Answer: 96.4% (inactive)

Question: Which growth does the source give for COc1cc2ncnc(Nc3ccc(Oc4ccnc(C)c4)c(C)c3)c2cc1NC(=O)CC1CCSS1 (stereo unspecified) here?
Answer: 1.45% (active)

— PubChem BioAssay (NCI)
